{
  "source": "PubChem BioAssay (Tox21)",
  "note": "Activity calls are given as the source filed them. Entries that show only a call come without a potency. The call rests on the fitted dose curve; in most records, active means well fitted curve in the direction sought with a large enough effect in the repeat runs; inconclusive means weak or mixed curves; inactive means flat fitted curve, though single readings scatter.",
  "data": [
    {"assay": "qHTS assay to test for compound auto fluorescence at 460 nm (blue) in HEK293 cell free culture (AID 720681); further: potency means the concentration at half of the fitted maximal effect", "settings": "cell-free medium, autofluorescence 405/460 nm (blue); series mostly up to 91.3 µM", "how_it_was_run": "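Test compounds were pinned into cell-free culture medium (DMEM with 10% FBS) and fluorescence was read directly at Ex/Em 405/460 nm. Signals were expressed as fluorescence equivalents of triamterene, with DMSO vehicle as control.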", "values": [
      {"smiles": "Clc1cc(Cl)c(Cl)cc1Cl", "Potency": "inactive"},
      {"smiles": "NCc1cccc(CN)c1", "Potency": "inactive"},
      {"smiles": "CC[Si](OC(C)=O)(OC(C)=O)OC(C)=O", "Potency": "inactive"},
      {"smiles": "O=S(=O)(O)CCS", "Potency": "inactive"},
      {"smiles": "CCCCCCCCC", "Potency": "inactive"},
      {"smiles": "C=C1C2CCC(C2)C1(C)C", "note": "(stereo unspecified)", "Potency": "inactive"},
      {"smiles": "OCCOCCOCCOCCO", "Potency": "inactive"},
      {"smiles": "C=C(C)C(=O)OCCC[Si](OC)(OC)OC", "Potency": "inactive"},
      {"smiles": "CS(=O)(=O)c1ccc([C@@H](O)[C@@H](CO)NC(=O)C(Cl)Cl)cc1", "Potency": "inactive"},
      {"smiles": "C=C(C#N)C(=O)OCC", "Potency": "inactive"},
      {"smiles": "CCCCCCCCCCCCN", "Potency": "inactive"},
      {"smiles": "O=[N+]([O-])C(CO)(CO)CO", "Potency": "inactive"},
      {"smiles": "NCCc1ccc(O)c(O)c1", "Potency": "inactive"},
      {"smiles": "CC1=C(CC(=O)O)c2cc(F)ccc2/C1=C\\c1ccc(S(C)=O)cc1", "note": "(stereo unspecified)", "Potency": "inactive"},
      {"smiles": "COC(=O)c1ccccc1O", "Potency": "inactive"},
      {"smiles": "O=C(O)c1cc(-c2ccccc2)nc2ccccc12", "Potency": "inactive"},
      {"smiles": "O=c1c(-c2ccc(O)cc2)coc2cc(O)ccc12", "Potency": "inactive"},
      {"smiles": "Cc1ccc(N)c(S(=O)(=O)O)c1", "Potency": "inactive"},
      {"smiles": "CCCCC/C=C\\C/C=C\\CCCCCCCC(=O)OC", "Potency": "inactive"},
      {"smiles": "C/C=C(C)/C=C/C=C(C)C", "Potency": "inactive"},
      {"smiles": "COC(=O)c1ccc(C(=O)OC)cc1", "Potency": "inactive"},
      {"smiles": "OC[C@@H](O)[C@@H](O)[C@H](O)[C@@H](O)CO", "Potency": "inactive"},
      {"smiles": "CC#C[C@]1(O)CC[C@H]2[C@@H]3CCC4=CC(=O)CCC4=C3[C@@H](c3ccc(N(C)C)cc3)C[C@@]21C", "Potency": "inactive"},
      {"smiles": "CCOC(=O)[C@H](CCc1ccccc1)N[C@@H](C)C(=O)N1Cc2ccccc2C[C@H]1C(=O)O", "Potency": "inactive"},
      {"smiles": "Nc1nc2ncc(CNc3ccc(C(=O)N[C@@H](CCC(=O)O)C(=O)O)cc3)nc2c(=O)[nH]1", "Potency": "35.5 µM (active)"},
      {"smiles": "CCOC(=O)/C=C\\C(=O)OCC", "Potency": "inactive"},
      {"smiles": "CC1Cc2ccccc2N1NC(=O)c1ccc(Cl)c(S(N)(=O)=O)c1", "note": "(stereo unspecified)", "Potency": "inactive"},
      {"smiles": "CCCCNC(N)=O", "Potency": "inactive"},
      {"smiles": "Cc1cc(Cc2ccc(N)c(C)c2)ccc1N", "Potency": "inactive"},
      {"smiles": "Oc1c(Cl)cc(Cl)c(Cl)c1Cl", "Potency": "inactive"},
      {"smiles": "Clc1ccc(Cl)c(Cl)c1Cl", "Potency": "inactive"},
      {"smiles": "Cc1cc(=O)[nH]c(C(C)C)n1", "Potency": "inactive"},
      {"smiles": "CCC(C)C=O", "note": "(stereo unspecified)", "Potency": "inactive"},
      {"smiles": "Cn1c([N+](=O)[O-])cnc1COC(N)=O", "Potency": "inactive"},
      {"smiles": "CC1(C)CC(N=C=O)CC(C)(CN=C=O)C1", "note": "(stereo unspecified)", "Potency": "inactive"},
      {"smiles": "CCCCC(CC)COC(=O)CCCCCCCC(=O)OCC(CC)CCCC", "note": "(stereo unspecified)", "Potency": "inactive"},
      {"smiles": "NC(=O)/N=N/C(N)=O", "Potency": "inactive"},
      {"smiles": "CCC(=O)O", "Potency": "inactive"},
      {"smiles": "CC(C)(CO)COC(=O)C(C)(C)CO", "Potency": "inactive"}
    ]},
    {"assay": "qHTS assay to test for compound auto fluorescence at 535 nm (green) in HEK293 cell free culture (AID 720682)", "settings": "cell-free medium, green autofluorescence 485/535 nm, active compounds read high; series mostly up to 91.3 µM", "how_it_was_run": "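Green-channel intensity (Ex/Em 485/535 nm) was recorded from compound-treated wells containing only DMEM with 10% FBS. Fluorescein provided the equivalency standard.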", "values": [
      {"smiles": "NCc1cccc(CN)c1", "outcome": "inactive"},
      {"smiles": "O=S(=O)(O)CCS", "outcome": "inactive"},
      {"smiles": "CCCCCCCCC", "outcome": "inactive"},
      {"smiles": "C=C1C2CCC(C2)C1(C)C", "note": "(stereo unspecified)", "outcome": "inactive"},
      {"smiles": "OCCOCCOCCOCCO", "outcome": "inactive"},
      {"smiles": "C=C(C)C(=O)OCCC[Si](OC)(OC)OC", "outcome": "inactive"},
      {"smiles": "C=C(C#N)C(=O)OCC", "outcome": "inactive"},
      {"smiles": "O=[N+]([O-])C(CO)(CO)CO", "outcome": "inactive"},
      {"smiles": "CC1=C(CC(=O)O)c2cc(F)ccc2/C1=C\\c1ccc(S(C)=O)cc1", "note": "(stereo unspecified)", "outcome": "inactive"},
      {"smiles": "COC(=O)c1ccccc1O", "outcome": "inactive"},
      {"smiles": "O=C(O)c1cc(-c2ccccc2)nc2ccccc12", "outcome": "inactive"},
      {"smiles": "COC(=O)c1ccc(C(=O)OC)cc1", "outcome": "inactive"},
      {"smiles": "OC[C@@H](O)[C@@H](O)[C@H](O)[C@@H](O)CO", "outcome": "inactive"},
      {"smiles": "CC#C[C@]1(O)CC[C@H]2[C@@H]3CCC4=CC(=O)CCC4=C3[C@@H](c3ccc(N(C)C)cc3)C[C@@]21C", "outcome": "inactive"},
      {"smiles": "CC1Cc2ccccc2N1NC(=O)c1ccc(Cl)c(S(N)(=O)=O)c1", "note": "(stereo unspecified)", "outcome": "inactive"},
      {"smiles": "CCCCNC(N)=O", "outcome": "inactive"},
      {"smiles": "Cc1cc(Cc2ccc(N)c(C)c2)ccc1N", "outcome": "inactive"},
      {"smiles": "Clc1ccc(Cl)c(Cl)c1Cl", "outcome": "inactive"},
      {"smiles": "Cc1cc(=O)[nH]c(C(C)C)n1", "outcome": "inactive"},
      {"smiles": "CC1(C)CC(N=C=O)CC(C)(CN=C=O)C1", "note": "(stereo unspecified)", "outcome": "inactive"},
      {"smiles": "NC(=O)/N=N/C(N)=O", "outcome": "inactive"},
      {"smiles": "CCC(=O)O", "outcome": "inactive"},
      {"smiles": "CC(C)(CO)COC(=O)C(C)(C)CO", "outcome": "inactive"}
    ]},
    {"assay": "qHTS assay to test for compound auto fluorescence at 590 nm (red) in HEK293 cell free culture (AID 720683)", "settings": "cell-free medium autofluorescence, Ex540/Em590 red; series mostly up to 91.3 µM", "how_it_was_run": "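Tox21 10K library compounds were pinned into cell-free DMEM with 10% FBS and fluorescence was read at excitation 540 nm. Activity is expressed as Rose Bengal sodium equivalency.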", "values": [
      {"smiles": "Clc1cc(Cl)c(Cl)cc1Cl", "outcome": "inactive"},
      {"smiles": "NCc1cccc(CN)c1", "outcome": "inactive"},
      {"smiles": "CC[Si](OC(C)=O)(OC(C)=O)OC(C)=O", "outcome": "inactive"},
      {"smiles": "O=S(=O)(O)CCS", "outcome": "inactive"},
      {"smiles": "CCCCCCCCC", "outcome": "inactive"},
      {"smiles": "C=C1C2CCC(C2)C1(C)C", "note": "(stereo unspecified)", "outcome": "inactive"},
      {"smiles": "OCCOCCOCCOCCO", "outcome": "inactive"},
      {"smiles": "C=C(C)C(=O)OCCC[Si](OC)(OC)OC", "outcome": "inactive"},
      {"smiles": "CS(=O)(=O)c1ccc([C@@H](O)[C@@H](CO)NC(=O)C(Cl)Cl)cc1", "outcome": "inactive"},
      {"smiles": "C=C(C#N)C(=O)OCC", "outcome": "inactive"},
      {"smiles": "CCCCCCCCCCCCN", "outcome": "inactive"},
      {"smiles": "O=[N+]([O-])C(CO)(CO)CO", "outcome": "inactive"},
      {"smiles": "NCCc1ccc(O)c(O)c1", "outcome": "inactive"},
      {"smiles": "CC1=C(CC(=O)O)c2cc(F)ccc2/C1=C\\c1ccc(S(C)=O)cc1", "note": "(stereo unspecified)", "outcome": "inactive"},
      {"smiles": "COC(=O)c1ccccc1O", "outcome": "inactive"},
      {"smiles": "O=C(O)c1cc(-c2ccccc2)nc2ccccc12", "outcome": "inactive"},
      {"smiles": "O=c1c(-c2ccc(O)cc2)coc2cc(O)ccc12", "outcome": "inactive"},
      {"smiles": "Cc1ccc(N)c(S(=O)(=O)O)c1", "outcome": "inactive"},
      {"smiles": "CCCCC/C=C\\C/C=C\\CCCCCCCC(=O)OC", "outcome": "inactive"},
      {"smiles": "C/C=C(C)/C=C/C=C(C)C", "outcome": "inactive"},
      {"smiles": "COC(=O)c1ccc(C(=O)OC)cc1", "outcome": "inactive"},
      {"smiles": "OC[C@@H](O)[C@@H](O)[C@H](O)[C@@H](O)CO", "outcome": "inactive"},
      {"smiles": "CC#C[C@]1(O)CC[C@H]2[C@@H]3CCC4=CC(=O)CCC4=C3[C@@H](c3ccc(N(C)C)cc3)C[C@@]21C", "outcome": "inactive"},
      {"smiles": "CCOC(=O)[C@H](CCc1ccccc1)N[C@@H](C)C(=O)N1Cc2ccccc2C[C@H]1C(=O)O", "outcome": "inactive"},
      {"smiles": "Nc1nc2ncc(CNc3ccc(C(=O)N[C@@H](CCC(=O)O)C(=O)O)cc3)nc2c(=O)[nH]1", "outcome": "inactive"},
      {"smiles": "CCOC(=O)/C=C\\C(=O)OCC", "outcome": "inactive"},
      {"smiles": "CC1Cc2ccccc2N1NC(=O)c1ccc(Cl)c(S(N)(=O)=O)c1", "note": "(stereo unspecified)", "outcome": "inactive"},
      {"smiles": "CCCCNC(N)=O", "outcome": "inactive"},
      {"smiles": "Cc1cc(Cc2ccc(N)c(C)c2)ccc1N", "outcome": "inactive"},
      {"smiles": "Oc1c(Cl)cc(Cl)c(Cl)c1Cl", "outcome": "inactive"},
      {"smiles": "Clc1ccc(Cl)c(Cl)c1Cl", "outcome": "inactive"},
      {"smiles": "Cc1cc(=O)[nH]c(C(C)C)n1", "outcome": "inactive"},
      {"smiles": "CCC(C)C=O", "note": "(stereo unspecified)", "outcome": "inactive"},
      {"smiles": "Cn1c([N+](=O)[O-])cnc1COC(N)=O", "outcome": "inactive"},
      {"smiles": "CC1(C)CC(N=C=O)CC(C)(CN=C=O)C1", "note": "(stereo unspecified)", "outcome": "inactive"},
      {"smiles": "CCCCC(CC)COC(=O)CCCCCCCC(=O)OCC(CC)CCCC", "note": "(stereo unspecified)", "outcome": "inactive"},
      {"smiles": "NC(=O)/N=N/C(N)=O", "outcome": "inactive"},
      {"smiles": "CCC(=O)O", "outcome": "inactive"},
      {"smiles": "CC(C)(CO)COC(=O)C(C)(C)CO", "outcome": "inactive"}
    ]}
  ]
}
